Records with an inconclusive call do not appear. Calls of active or inactive are those of the source. Unless noted, calls come from the whole dose curve; as a rule, active = well fitted inhibition curve with a large enough effect; inconclusive = small, poorly fitted or top-dose-only effect; inactive = flat fitted curve, though single readings scatter. Where a SMILES comes first, the peptide text is derived from it. Bridges are numbered along the chain shown (N, C = ends). [ ]: non-standard residue; d: D form. hArg = N=C(N)NCCCC[C@H](N)C(=O)O; Mpa = O=C(O)CCS
Assays:
[1] = qHTS drug screen for cell cycle checkpoint inhibitors in PARPi-resistant BRCA-mutant ovarian cancer cell lines. (AID 1963452; calls by dose curve); details: PEO1/OlaR viability, CellTiter-Glo luminescence, 96 h, stronger effect = lower value
How it was run: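 PEO1, PEO4 and PEO1/OlaR ovarian cancer cells, 600 per well, exposed 96 h at 37C to a dilution series. Viability read by CellTiter-Glo luminescence, normalized to DMSO and empty wells; activity summarized as Z-AUC.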

[2] = qHTS profiling for inhibitors of Plasmodium falciparum proliferation (AID 504749);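 note: 0% = DMSO vehicle and full inhibition = artemisinin control; nearly all actives have a fitted effect of over 60% in size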; details: P. falciparum in erythrocytes, SYBR Green DNA, 72 h
How it was run: (§1)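 Readout was DNA-dye fluorescence from lysed cultures, ex 485/em 535 nm. Parasitized red cells had grown 72 h with compound; data scaled between 0.29 uM artemisinin and DMSO wells and corrected using vehicle-only plates.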

3D7 = test: as above; details: P. falciparum in erythrocytes, SYBR Green DNA, 72 h; series mostly up to 28.7 µM
How it was run: as §1

7G8 = test: as above; details: P. falciparum in erythrocytes, SYBR Green DNA, 72 h; series mostly up to 28.7 µM
How it was run: as §1

AA1029 = test: as above; details: P. falciparum in erythrocytes, SYBR Green DNA, 72 h; series mostly up to 28.7 µM
How it was run: as §1

AS120 = test: as above; details: P. falciparum in erythrocytes, SYBR Green DNA, 72 h; series mostly up to 28.7 µM
How it was run: as §1

ATS189 = test: as above; details: P. falciparum in erythrocytes, SYBR Green DNA, 72 h; series mostly up to 28.7 µM
How it was run: as §1

ATS95 = test: as above; details: P. falciparum in erythrocytes, SYBR Green DNA, 72 h; series mostly up to 28.7 µM
How it was run: as §1

C2A = test: as above; details: P. falciparum in erythrocytes, SYBR Green DNA, 72 h; series mostly up to 28.7 µM
How it was run: as §1

CP185 = test: as above; details: P. falciparum in erythrocytes, SYBR Green DNA, 72 h; series mostly up to 28.7 µM
How it was run: as §1

CP191 = test: as above; details: P. falciparum in erythrocytes, SYBR Green DNA, 72 h; series mostly up to 28.7 µM
How it was run: as §1

CP192 = test: as above; details: P. falciparum in erythrocytes, SYBR Green DNA, 72 h; series mostly up to 28.7 µM
How it was run: as §1

CP194 = test: as above; details: P. falciparum in erythrocytes, SYBR Green DNA, 72 h; series mostly up to 28.7 µM
How it was run: as §1

CP201 = test: as above; details: P. falciparum in erythrocytes, SYBR Green DNA, 72 h; series mostly up to 28.7 µM
How it was run: as §1

CP203 = test: as above; details: P. falciparum in erythrocytes, SYBR Green DNA, 72 h; series mostly up to 28.7 µM
How it was run: as §1

CP211 = test: as above; details: P. falciparum in erythrocytes, SYBR Green DNA, 72 h; series mostly up to 28.7 µM
How it was run: as §1

CP215 = test: as above; details: P. falciparum in erythrocytes, SYBR Green DNA, 72 h; series mostly up to 28.7 µM
How it was run: as §1

CP217 = test: as above; details: P. falciparum in erythrocytes, SYBR Green DNA, 72 h; series mostly up to 28.7 µM
How it was run: as §1

CP237 = test: as above; details: P. falciparum in erythrocytes, SYBR Green DNA, 72 h; series mostly up to 28.7 µM
How it was run: as §1

CP238 = test: as above; details: P. falciparum in erythrocytes, SYBR Green DNA, 72 h; series mostly up to 28.7 µM
How it was run: as §1

[3] = at 28.7 µM (top of the series), parasite line A
[4] = at 28.7 µM (top of the series), parasite line B

OC[C@@H](O)[C@@H](O)[C@H](O)[C@H](O)CO
-0.786: Z-AUC ([1]; measured here: PEO4 Z-AUC)
inactive: Z-AUC [1] -0.605 | activity, negative = inhibition [2, 3] 7.85% | activity, negative = inhibition [2, 4] 7.16% | Potency (3D7) | Potency (7G8) | Potency (AA1029) | Potency (AS120) | Potency (ATS189) | Potency (ATS95) | Potency (C2A) | Potency (CP185) | outcome (CP191) | outcome (CP192) | outcome (CP194) | outcome (CP201) | Potency (CP203) | outcome (CP211) | Potency (CP215) | outcome (CP217) | Potency (CP237) | Potency (CP238)
-0.476: Z-AUC ([1]; measured here: PEO1 parental Z-AUC)

NC(=O)[C@@H]1CSSCCC(=O)N[C@@H](CCCCN=C(N)N)C(=O)NCC(=O)N[C@@H](CC(=O)O)C(=O)N[C@@H](Cc2c[nH]c3ccccc23)C(=O)N2CCC[C@H]2C(=O)N1 ([Mpa][hArg]GDWPC-NH2; disulfide 1-7)
inactive: activity, negative = inhibition [2, 3] -6.16% | activity, negative = inhibition [2, 4] 11.6% | Potency (3D7) | Potency (7G8) | Potency (AA1029) | Potency (AS120) | Potency (ATS189) | Potency (ATS95) | Potency (C2A) | Potency (CP185) | outcome (CP191) | outcome (CP192) | outcome (CP194) | outcome (CP201) | Potency (CP203) | outcome (CP211) | Potency (CP215) | outcome (CP217) | Potency (CP237) | Potency (CP238)

CCCCCCCC(=O)OCC(O)CO (stereo not drawn)
inactive: activity, negative = inhibition [2, 3] 0.997% | activity, negative = inhibition [2, 4] -8.07% | Potency (3D7) | Potency (7G8) | Potency (AA1029) | Potency (AS120) | Potency (ATS189) | Potency (ATS95) | Potency (C2A) | Potency (CP185) | outcome (CP191) | outcome (CP192) | outcome (CP194) | outcome (CP201) | Potency (CP203) | outcome (CP211) | Potency (CP215) | outcome (CP217) | Potency (CP237) | Potency (CP238)

CC(=O)NS(=O)(=O)c1ccc(N)cc1
inactive: activity, negative = inhibition [2, 3] 6.18% | activity, negative = inhibition [2, 4] 10.5% | Potency (3D7) | Potency (7G8) | Potency (AA1029) | Potency (AS120) | Potency (ATS189) | Potency (ATS95) | Potency (C2A) | Potency (CP185) | outcome (CP191) | outcome (CP192) | outcome (CP194) | outcome (CP201) | Potency (CP203) | outcome (CP211) | Potency (CP215) | outcome (CP217) | Potency (CP237) | Potency (CP238)

CC(=O)Nc1cccc(O)c1
inactive: activity, negative = inhibition [2, 3] 7.02% | activity, negative = inhibition [2, 4] 9.95% | Potency (3D7) | Potency (7G8) | Potency (AA1029) | Potency (AS120) | Potency (ATS189) | Potency (ATS95) | Potency (C2A) | Potency (CP185) | outcome (CP191) | outcome (CP192) | outcome (CP194) | outcome (CP201) | Potency (CP203) | outcome (CP211) | Potency (CP215) | outcome (CP217) | Potency (CP237) | Potency (CP238)

NC(=O)CC[C@@H](N)C(=O)O
inactive: activity, negative = inhibition [2, 3] 3.38% | activity, negative = inhibition [2, 4] 6.23% | Potency (3D7) | Potency (7G8) | Potency (AA1029) | Potency (AS120) | Potency (ATS189) | Potency (ATS95) | Potency (C2A) | Potency (CP185) | outcome (CP191) | outcome (CP192) | outcome (CP194) | outcome (CP201) | Potency (CP203) | outcome (CP211) | Potency (CP215) | outcome (CP217) | Potency (CP237) | Potency (CP238)

CCCCOC(=O)c1ccc(N)cc1
inactive: activity, negative = inhibition [2, 3] 5.58% | activity, negative = inhibition [2, 4] 10.8% | Potency (3D7) | Potency (7G8) | Potency (AA1029) | Potency (AS120) | Potency (ATS189) | Potency (ATS95) | Potency (C2A) | Potency (CP185) | outcome (CP191) | outcome (CP192) | outcome (CP194) | outcome (CP201) | Potency (CP203) | outcome (CP211) | Potency (CP215) | outcome (CP217) | Potency (CP237) | Potency (CP238)

COc1ccccc1OC(=O)Oc1ccccc1OC
inactive: activity, negative = inhibition [2, 3] -1.25% | activity, negative = inhibition [2, 4] 5.57% | Potency (3D7) | Potency (7G8) | Potency (AA1029) | Potency (AS120) | Potency (ATS189) | Potency (ATS95) | Potency (C2A) | Potency (CP185) | outcome (CP191) | outcome (CP192) | outcome (CP194) | outcome (CP201) | Potency (CP203) | outcome (CP211) | Potency (CP215) | outcome (CP217) | Potency (CP237) | Potency (CP238)

CCCCC1(COC(=O)CCC(=O)O)C(=O)N(c2ccccc2)N(c2ccccc2)C1=O
inactive: activity, negative = inhibition ([2]; at 12.8 µM (top of the series), parasite line A) 7.36% | activity, negative = inhibition ([2]; at 12.8 µM (top of the series), parasite line B) 2.05% | Potency (3D7) | Potency (7G8) | Potency (AA1029) | Potency (AS120) | Potency (ATS189) | Potency (ATS95) | Potency (C2A) | Potency (CP185) | outcome (CP191) | outcome (CP192) | outcome (CP194) | outcome (CP201) | Potency (CP203) | outcome (CP211) | Potency (CP215) | outcome (CP217) | Potency (CP237) | Potency (CP238)

CCOc1cc(NC(C)=O)ccc1C(=O)OC
inactive: activity, negative = inhibition [2, 3] 4.89% | activity, negative = inhibition [2, 4] 12.8% | Potency (3D7) | Potency (7G8) | Potency (AA1029) | Potency (AS120) | Potency (ATS189) | Potency (ATS95) | Potency (C2A) | Potency (CP185) | outcome (CP191) | outcome (CP192) | outcome (CP194) | outcome (CP201) | Potency (CP203) | outcome (CP211) | Potency (CP215) | outcome (CP217) | Potency (CP237) | Potency (CP238)

N[C@@H](Cc1ccc(O)cc1)C(=O)O
inactive: activity, negative = inhibition [2, 3] 13.6% | activity, negative = inhibition [2, 4] 10.5% | Potency (3D7) | Potency (7G8) | Potency (AA1029) | Potency (AS120) | Potency (ATS189) | Potency (ATS95) | Potency (C2A) | Potency (CP185) | outcome (CP191) | outcome (CP192) | outcome (CP194) | outcome (CP201) | Potency (CP203) | outcome (CP211) | Potency (CP215) | outcome (CP217) | Potency (CP237) | Potency (CP238)

COc1ccc(C(=O)N2CCN(CC(=O)N3CCOCC3)CC2)cc1
inactive: activity, negative = inhibition [2, 3] 2.87% | activity, negative = inhibition [2, 4] 20.6% | Potency (3D7) | Potency (7G8) | Potency (AA1029) | Potency (AS120) | Potency (ATS189) | Potency (ATS95) | Potency (C2A) | Potency (CP185) | outcome (CP191) | outcome (CP192) | outcome (CP194) | outcome (CP201) | Potency (CP203) | outcome (CP211) | Potency (CP215) | outcome (CP217) | Potency (CP237) | Potency (CP238)

O=C(O)Cn1c(C(=O)Nc2nc(-c3ccccc3Cl)cs2)cc2ccccc21
inactive: activity, negative = inhibition [2, 3] 10.1% | activity, negative = inhibition [2, 4] 5.81% | Potency (3D7) | Potency (7G8) | Potency (AA1029) | Potency (AS120) | Potency (ATS189) | Potency (ATS95) | Potency (C2A) | Potency (CP185) | outcome (CP191) | outcome (CP192) | outcome (CP194) | outcome (CP201) | Potency (CP203) | outcome (CP211) | Potency (CP215) | outcome (CP217) | Potency (CP237) | Potency (CP238)

— PubChem BioAssay (NCATS)
